Data on 19 molecules can be found in PubChem BioAssay (NCI).

Experiment [1] in a line: NCI Yeast Anticancer Drug Screen. Data for the rad50 strain (AID 155).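 Further: 0% = growth of vehicle-only cultures of the same strain.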 Conditions: S. cerevisiae rad50 strain growth inhibition; at 50.0 µM; hits give high values. Summed up:
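A DNA repair-deficient yeast mutant serves as the test organism; compound-induced growth inhibition is calculated against vehicle-treated cells.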

Experiment [2] is described as follows: NCI Yeast Anticancer Drug Screen. Data for the mec2-1 strain (AID 157). As to conditions: S. cerevisiae mec2-1 strain, at 50.0 µM, hits give high values. Summed up:
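Strain: mec2-1 (DNA repair/cell cycle alteration). Compound exposure, then growth measured; inhibition expressed relative to vehicle.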

Experiment [3] can be described thus: NCI Yeast Anticancer Drug Screen. Data for the sgs1 mgt1 strain (AID 161).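 Further: 0% = growth of cultures given vehicle only.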 Conditions: S. cerevisiae sgs1 mgt1 strain, at 50.0 µM, hits give high values. The method in brief:
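Mutant yeast exposed to compound; growth scored against vehicle-only wells.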

Experiment [4] in a line: NCI Yeast Anticancer Drug Screen. Data for the cln2 rad14 strain (AID 165).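 Further: 0% = growth equal to vehicle treated cultures.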 Conditions: S. cerevisiae cln2 rad14 strain, at 50.0 µM, hits give high values. Summed up:
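Compounds are applied to the cln2 rad14 yeast strain, and growth is then compared with that of vehicle-treated cultures to give inhibition.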

The nature of experiment [5]: NCI Yeast Anticancer Drug Screen. Data for the bub3 strain (AID 167). As to conditions: S. cerevisiae bub3 mutant strain, at 50.0 µM, hits give high values. Summed up: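 Inhibition values come from growth of compound-treated mutant yeast normalised to vehicle-treated controls.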
Experiment [6] in a line: NCI Yeast Anticancer Drug Screen. Data for the mlh1 rad18 strain (AID 175). As to conditions: S. cerevisiae mlh1 rad18 strain growth inhibition; at 50.0 µM; hits give high values. Summed up: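 Read-out is yeast growth inhibition, calculated against vehicle-only controls. The compound was applied to a strain engineered with DNA damage repair alterations.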

Compounds without any hit were thinned out: in the full panel of roughly 79,000, 15% have a hit. A number with no mark means an inactive call. Calls of active or inactive are those of the source. No stated cut-off is given here; in the data, active means growth inhibition above about 70%; inactive means the rest. *1 amine or outer side, *2 acyl side, *3 side chain or, on linkers, in order; H or OH if unused. Where a SMILES comes first, the peptide text is derived from it. Bridges are numbered along the chain shown (N, C = ends). [ ]: non-standard residue; d: D form. The star is where a group is joined. X16 = CC(C)C(C)C(C(=O)[*:2])N(C)[*:1]; Picolinoyl(3-OH) = O=C(c1ncccc1O)*; NMePhg = CN[CH](C(=O)O)c1ccccc1; Hyp = O=C(O)[CH]1C[CH](O)CN1; Sar = CNCC(=O)O

Consider `Cc1ccc(S(=O)(=O)Nc2ccccc2-c2nc3c(Cl)ccc(Cl)c3c(=O)o2)cc1`, for which the growth inhibition in experiment [1] is 33.6%; in experiment [2] it was 0.15%; in experiment [3], 41.5%; in experiment [4], -10.3%; in experiment [5], -5.45%; in experiment [6], 10.7%.
With `CN(Cc1ccccc1)c1ccc(C(=O)O)cc1`, the growth inhibition is -2.65% in experiment [1]; 2.3% in experiment [2]; -5.55% in experiment [3]; -19% in experiment [4]; -23.6% in experiment [5]; 7% in experiment [6].
As for `CCNS(=O)(=O)c1cc(C(=O)O)cc(C(=O)O)c1`, the growth inhibition in experiment [1] is 6.9%; in experiment [2], -7.6%; in experiment [3], -4.95%; in experiment [4], -28.9%; in experiment [5], -5.55%; in experiment [6], 0.15%.
As for `Cc1cc(O)c(C(c2ccccn2)c2c(O)cc(C)[nH]c2=O)c(=O)[nH]1`, the growth inhibition in experiment [1] was -4.85%; in experiment [2], 6.15%; in experiment [3], -7.9%; in experiment [4], -2.55%; in experiment [5], -0.25%; in experiment [6], 5%.
In the case of `O=C(O)c1ccccc1C(=O)OC1CC2C=CC1C21CC1` (centres undefined), the growth inhibition in experiment [1] was -12.2%; in experiment [2] it was -13.2%; in experiment [3] it was -15.3%; in experiment [4] it was -1.9%; in experiment [5], -6.2%; in experiment [6] it was -9.75%.
As to `Cc1ccc(S(=O)(=O)N2C(=N)C(=S)N(C)C2=O)cc1`, the growth inhibition in experiment [1] was -42.9%; in experiment [2], -10.3%; in experiment [3], -15.4%; in experiment [4], -30.4%; in experiment [5], -15.8%; in experiment [6], 12.4%.
As to `Cc1cccc(C)[n+]1[O-]`, the growth inhibition in experiment [1] was 1.6%; in experiment [2], 5.25%; in experiment [3], -6.9%; in experiment [4] it was -38.8%; in experiment [5] it was 16.5%; in experiment [6], 0.65%.
As to `COc1ccc(OCOCOc2ccc(OC)cc2)cc1`, the growth inhibition in experiment [1] was -8.05%; in experiment [2] it was 9.5%; in experiment [3], 12.2%; in experiment [4], -285%; in experiment [5], 42.9%; in experiment [6] it was -27.8%.
For `Cc1ccc(S(=O)(=O)N2CCSCCN(S(=O)(=O)c3ccc(C)cc3)CCN(S(=O)(=O)c3ccc(C)cc3)CC2)cc1`, the growth inhibition in experiment [1] is 5.7%; in experiment [2], -2.7%; in experiment [3], 0.2%; in experiment [4] it was -19.9%; in experiment [5], -18.7%; in experiment [6], -18.4%.
With `Cc1[nH]c(=O)nc(N(CCO)/N=C/c2ccc(Cl)cc2)c1C(=O)Nc1ccc(Cl)cc1`, the growth inhibition is 6.7% in experiment [1]; 38.6% in experiment [2]; -18.1% in experiment [3]; 12.4% in experiment [4]; -13.3% in experiment [5]; -36% in experiment [6].
As for `N#Cc1ccc(OCCCCCOc2ccc(C#N)cc2I)c(I)c1`, the growth inhibition in experiment [1] was -4.5%; in experiment [2], -2.05%; in experiment [3], -8%; in experiment [4] it was -22.8%; in experiment [5] it was -0.85%; in experiment [6], -44.1%.
Regarding `CC(=O)CC(=O)Nc1ccc(C(=O)c2ccccc2)cc1`, the growth inhibition in experiment [1] was 8.35%; in experiment [2], -41.3%; in experiment [3], -13%; in experiment [4] it was 1.5%; in experiment [5], 4.5%; in experiment [6] it was -22.2%.
`CCCC1=C(OC)C(=O)c2c(C)cc(Cl)nc2C1=O`: the growth inhibition in experiment [1] was 48.5%; in experiment [2] it was 48.2%; in experiment [3], 86.2% (active); in experiment [4], 78.8% (active); in experiment [5], 87.5% (active); in experiment [6], 38.9%.
Take `O=C(NC1C(=O)NNC1c1cccc([N+](=O)[O-])c1)c1ccccc1` (centres undefined): the growth inhibition in experiment [1] is -37.5%; in experiment [2] it was -26.1%; in experiment [3], 2.85%; in experiment [4], -10.6%; in experiment [5], 11.9%; in experiment [6] it was 0.55%.
As to `CC(C)CC1NC(=O)C(NC(=O)c2ncccc2O)C(C)OC(=O)C(c2ccccc2)N(C)C(=O)C(C)NC(=O)C(C(C)C(C)C)N(C)C(=O)CN(C)C(=O)C2CC(O)CN2C1=O` (centres undefined) ({Picolinoyl(3-OH)}-TL[Hyp][Sar][X16]A[NMePhg]; ester 1-C; configuration not given here), the growth inhibition in experiment [1] was 15.8%; in experiment [2], 3.65%; in experiment [3], 19.1%; in experiment [4], 3%; in experiment [5] it was -10.9%; in experiment [6], -2.35%.
With `C[N+]1(C)CCCC(CO)(c2ccccc2)CC1` (centres undefined), the growth inhibition in experiment [1] was 10.2%; in experiment [2] it was 13%; in experiment [3], 3.3%; in experiment [4], -15.5%; in experiment [5] it was 14.9%; in experiment [6], 7.7%.
On to `Cn1nc(-c2cccc(N)c2)cc1Cl`, for which the growth inhibition is -17.6% in experiment [1]; -10.4% in experiment [2]; 3.75% in experiment [3]; -39.5% in experiment [4]; -15.6% in experiment [5]; 2.95% in experiment [6].
Regarding `CN(C)CSC(=S)NCCNC(=S)SCN(C)C`, the growth inhibition in experiment [1] was 1.6%; in experiment [2] it was -19.6%; in experiment [3] it was 24.8%; in experiment [4], 5.95%; in experiment [5], 4%; in experiment [6] it was -4.1%.
Consider `CCN(CC)C(=S)Nc1ccc(-c2cc3ccc(O)cc3oc2=O)cc1`, for which the growth inhibition is -6.95% in experiment [1]; 11.6% in experiment [2]; -5.45% in experiment [3]; 32.9% in experiment [4]; 18.2% in experiment [5]; 6.15% in experiment [6].
